# Source: PubChem BioAssay (EPA / NIEHS)
# Calls of active or inactive are those of the source. How the source made its calls: active means hit-call score of the fitted dose curve at least 0.9, where 1 is the maximum; inactive means score below 0.9.
# Assay: CCTE_Padilla_ZF_Score.Any: CCTE's 144 Hour Post-fertilization zebrafish Assay Score for Any Mortality or Malformation, Padilla Lab (AID 2284416)
# How it was run: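 Wild-type zebrafish embryos with chorions, one per well in 10% Hanks' from 6–8 hpf, dosed in sealed plates at 26 C, 14:10 h light:dark; rinsed at 5 dpf; blinded scoring at 6 dpf for death or malformation, versus DMSO.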
SMILES,AC50,outcome
O=C(O)CCC(F)(F)C(F)(F)C(F)(F)F,77.1 µM (active),
O=S(=O)(O)CCC(F)(F)C(F)(F)C(F)(F)C(F)(F)C(F)(F)C(F)(F)C(F)(F)C(F)(F)F,,inactive
NS(=O)(=O)C(F)(F)C(F)(F)C(F)(F)C(F)(F)C(F)(F)C(F)(F)F,1.81 µM (active),
OC(O)C(F)(F)C(F)(F)F,,inactive
O=C(O)C(F)(F)C(F)(F)C(F)(F)C(=O)O,,inactive
C=C(C)C(=O)OCC(F)(F)C(F)(F)C(F)(F)C(F)F,30 µM (active),
O=S(=O)(Cl)C(F)(F)C(F)(F)C(F)(F)C(F)(F)C(F)(F)C(F)(F)C(F)(F)C(F)(F)F,12.1 µM (active),
NC(O)(C(F)(F)F)C(F)(F)F,,inactive
C=CC(=O)OCCC(F)(F)C(F)(F)C(F)(F)C(F)(F)F,30 µM (active),
O=C(O)C(F)(F)C(F)(F)C(F)(F)OC(F)(C(F)(F)F)C(F)(F)F,,inactive
CCN(CCO)S(=O)(=O)C(F)(F)C(F)(F)C(F)(F)C(F)(F)C(F)(F)C(F)(F)C(F)(F)C(F)(F)F,,inactive
CO[Si](C)(CCC(F)(F)C(F)(F)C(F)(F)C(F)(F)C(F)(F)C(F)(F)F)OC,,inactive
NC(=O)C(F)(F)C(F)(F)C(F)(F)C(F)F,,inactive
NCC(F)(F)C(F)(F)C(F)(F)C(F)(F)C(F)(F)C(F)(F)F,75.3 µM (active),
CN(C(=O)C(F)(F)C(F)(F)C(F)(F)F)[Si](C)(C)C,,inactive
O=C(O)C(F)(F)C(F)(F)C(F)(F)OC(F)(F)F,,inactive
O=C(O)CCC(F)(F)C(F)(F)C(F)(F)C(F)(F)C(F)(F)C(F)(F)C(F)(F)F,,inactive
